Here are results for 19 compounds from PubChem BioAssay.

Test [1] in a line: blockers of polyQ-driven CASP3 activation – cell-based (AID 1583). The settings on record: polyglutamine-induced caspase-3 activation, cell assay; stronger effect = higher value;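 tested at 10 µM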.
A short description of test [2]: blockers of biotin-polyQ monomer incorporation into aggregates – biochemical, solid-phase synthetic aggregates, QA3 (AID 1585; call rule not given here). The following applies: polyQ aggregate elongation; EC50: measured here: elongation inhibition potency; inhibition: at 100 µM, stronger effect = higher value.
The nature of test [3]: yeast 75Q aggregation reduction – 75Q-TubU reporter (AID 1593). The following applies: Yeast 75Q polyglutamine aggregation reporter.
Test [4] is described as follows: restoration of touch response, mutant HTT neurons – whole organism, C. elegans mechanosensory neurons, N-terminal huntingtin (AID 1599). The following applies: C. elegans polyQ-huntingtin mechanosensory neurons, stronger effect = higher value.
Test [5] can be described thus: blockers of cytochrome c efflux from mitochondria – biochemical, purified mitochondria (AID 1603).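 Also: mouse liver mitochondria challenged with calcium chloride; signal normalized to the plate average as 100%.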 The following applies: stronger effect = lower value.
A short description of test [6]: polyglutamine aggregate formation blockers (AID 1604). The settings on record: polyglutamine-induced protein aggregation inhibition assay; stronger effect = higher value; tested at 2.5 µM.
Test [7] in a line: glutamate transport activators, MN-1 cells, MN-1 cell line (AID 1612).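 Also: tested at 1 µM final; 0% = mean of DMSO vehicle wells on each plate; positive means more glutamate uptake than control and negative means less.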 The following applies: MN-1 motor neuron cells, stronger effect = higher value.
The nature of test [8]: GFP-Q80 aggregate reduction, neuronal-like cells, cell-based, NGF-treated PC12, GFPQ80 (AID 1614).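 Also: lower means fewer inclusions and 0 means no inclusions at all.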 The following applies: PC12 NGF-treated GFP-polyQ80 inclusion reduction.
Test [9] can be described thus: 75Q-TubH aggregate inhibition, S. cerevisiae, yeast (AID 1616). The following applies: S. cerevisiae 75Q-TubH polyglutamine aggregation suppression; stronger effect = higher value.
Test [10] addresses Mitogen-activated protein kinase 7 (Homo sapiens) (UniProt Q13164). Kind of test: Gal4-ERK5 driven luciferase induction – cell-based, HTS, primary screen (AID 1508626).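 Also: luciferase driven by Gal4-ERK5 fusion binding five Gal4 sites before minimal TATA.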 The following applies: HeLa Gal4-ERK5 transactivation, 18 h, at 5 µM, stronger effect = higher value.
The nature of test [11]: rescue of PC12 cells from polyQ htt toxicity – LDH release (AID 1610). The following applies: PC12 mutant huntingtin toxicity, final LDH at 4 uM, stronger effect = lower value.

Inconclusive results are not listed. For some assays here: Measured potencies and affinities stand elsewhere. The source made the active and inactive calls.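 The calls were made as follows, unless noted: active = luciferase signal above three times the same-plate solvent-only control wells; inactive = the rest.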

Sequence of Mitogen-activated protein kinase 7 (Homo sapiens) (Q13164 whole entry, looked up, the tested form may be a part): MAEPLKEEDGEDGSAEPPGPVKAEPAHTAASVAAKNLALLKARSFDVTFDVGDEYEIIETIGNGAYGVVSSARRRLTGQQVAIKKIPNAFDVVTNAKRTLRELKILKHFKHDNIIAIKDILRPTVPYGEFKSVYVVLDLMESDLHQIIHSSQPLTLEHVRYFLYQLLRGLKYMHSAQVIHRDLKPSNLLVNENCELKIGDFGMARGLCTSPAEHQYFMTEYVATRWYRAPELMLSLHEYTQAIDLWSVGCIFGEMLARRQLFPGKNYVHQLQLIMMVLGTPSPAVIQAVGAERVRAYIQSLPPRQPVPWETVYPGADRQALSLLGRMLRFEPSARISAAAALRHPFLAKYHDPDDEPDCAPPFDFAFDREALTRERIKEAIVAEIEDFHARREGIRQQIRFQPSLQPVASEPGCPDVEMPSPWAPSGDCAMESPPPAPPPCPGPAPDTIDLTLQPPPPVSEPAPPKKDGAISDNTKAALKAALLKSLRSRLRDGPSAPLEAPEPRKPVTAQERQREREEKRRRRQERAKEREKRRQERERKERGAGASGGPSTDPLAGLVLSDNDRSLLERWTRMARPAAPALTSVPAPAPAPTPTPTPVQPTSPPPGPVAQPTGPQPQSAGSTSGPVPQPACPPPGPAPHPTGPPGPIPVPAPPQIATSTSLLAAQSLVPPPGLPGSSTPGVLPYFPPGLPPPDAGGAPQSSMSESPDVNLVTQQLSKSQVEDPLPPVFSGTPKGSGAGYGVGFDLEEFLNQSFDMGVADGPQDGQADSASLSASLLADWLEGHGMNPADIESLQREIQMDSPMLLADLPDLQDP

On to `O=c1c(O)cc2c(O)oc3c(=O)c(O)cc4c3c2c1CC=4O`, for which, in [1], the inhibition was -1.16%. Moreover, in test [2], the concentration for a half-maximal effect (EC50) turned out to be 44 µM and the inhibition was 82% (active). Moreover, the score in test [3] is -1.91. Besides, in [4], the rescue above control is -6.17. In addition, the cytochrome c release ratio in test [5] is 1.61. This compound also gave an inhibition of aggregation in test [6] of 25.2%. Moreover, the glutamate uptake change in test [7] is -0.57%. Besides, in [8], the inclusion score was 2. The compound also gave an aggregation suppression score in test [9] of 0.786.

For `C[C@@H]1CC[C@@]2(OC1)O[C@H]1C[C@H]3[C@@H]4CC[C@@H]5C[C@@H](O)CC[C@]5(C)[C@H]4CC[C@]3(C)[C@H]1[C@@H]2C`, the luciferase signal in test [10] is 20 AU (inactive).

With `COc1ccc(/C=C/C(=O)c2ccc(O)cc2O)cc1OC`, in [10], the luciferase signal was 60 AU (inactive).

In the case of `CC(=O)OCC(=O)[C@@]1(O)CCC2C3CC[C@@H]4C[C@H](O)CC[C@]4(C)C3C(=O)C[C@@]21C` (stereo not given in full), the luciferase signal in [10] was 112 AU (inactive).

Take `C=C1C(=O)C23C(O)C1CCC2C12COC3(O)C(O)C1C(C)(C)CCC2O` (stereo not given): the luciferase signal in test [10] is 108 AU (inactive).

Turning to `Nc1ncnc2c1ncn2[C@H]1C[C@H](O)[C@@H](CO)O1`, in [10], the luciferase signal is 136 AU (inactive).

On to `CC(CNC(=O)c1ccccc1)C(=O)OCC(=O)[C@@]12OC(C)(C)O[C@@H]1CC1C3CCC4=CC(=O)C=C[C@]4(C)[C@@]3(F)[C@@H](O)C[C@@]12C` (stereo not given in full), for which the inhibition in test [1] was -1.62%. Further, the score in test [3] amounted to 1.01. This compound also yielded a rescue above control in test [4] of 13.9. In test [5], the cytochrome c release ratio is 0.92. The same compound gave an inhibition of aggregation in test [6] of 100%. Moreover, the glutamate uptake change in test [7] was determined as 4.01%. Besides, the inclusion score in [8] came out at 2.5. Further, the aggregation suppression score in [9] was determined as 1.21.

Take `CC1(C)CC[C@]2(C(=O)O)CC[C@]3(C)C(=CC[C@@H]4[C@@]5(C)CC[C@H](O)C(C)(C)[C@@H]5[C@H](O)C[C@]43C)[C@@H]2C1`: the luciferase signal in test [10] was 84 AU (inactive).

Take `CC(=O)O[C@H]1CC[C@@]2(C)C(=CC[C@H]3[C@@H]4CC[C@H]([C@H](C)CCCC(C)C)[C@@]4(C)CC[C@@H]32)C1`: in [10], the luciferase signal is 56 AU (inactive).

Take `CC1=C2[C@H](/C=C(\C)C(=O)O)CC[C@@H](C)[C@H]2CC1`: the luciferase signal in test [10] was 68 AU (inactive).

For `CC(NC(=O)C(NC(=O)OCc1ccccc1)C(C)C)C(=O)NC(CC(=O)O)C(=O)OC(F)F` (stereo not given), the inhibition in [1] stood at 59.7%. In addition, the score in test [3] was 1.09. This compound also displayed a rescue above control in test [4] of -1.19. For the same compound, in test [5], the cytochrome c release ratio amounted to 0.97. Besides, in [6], the inhibition of aggregation amounted to 0.68%. The normalised LDH release in [11] stood at 0.83. Also, the glutamate uptake change in test [7] worked out at 2.37%. Also, the inclusion score in test [8] is 2. Also, the aggregation suppression score in [9] came out at 1.2.

Turning to `CC(=O)[C@H]1CC[C@H]2[C@@H]3CCC4=CC(=O)CC[C@]4(C)[C@H]3C(OC(=O)CCC(=O)O)C[C@]12C` (stereo not given in full), the luciferase signal in [10] was 60 AU (inactive).

As for `CC1=C2[C@@H]([C@H](C)CC[C@H]2/C=C(\C)C(=O)O)[C@H](O)C1`, in test [10], the luciferase signal was 24 AU (inactive).

For `CCCCC(=O)OC1(C(=O)CO)C(C)CC2C3CCC4=CC(=O)C=CC4(C)[C@@]3(F)[C@@H](O)CC21C` (stereo not given in full), the inhibition in test [1] turned out to be 9.05%. The compound further yielded a score in test [3] of -0.8. The rescue above control in test [4] was -0.98. For the same compound, the cytochrome c release ratio in test [5] was determined as 1.65. Besides, the inhibition of aggregation in test [6] came to 82%. Moreover, the normalised LDH release in test [11] was found to be 0.899. Further, the glutamate uptake change in test [7] was found to be 9.55%. Also, the aggregation suppression score in [9] came out at 1.32.

In the case of `CO/N=C(/C(=O)N[C@@H]1C(=O)N2C(C(=O)OCOC(=O)C(C)(C)C)=C(/C=C\c3scnc3C)CS[C@H]12)c1csc(N)n1`, the luciferase signal in test [10] is 132 AU (inactive).

With `CC(C)=CCC[C@@H](C)[C@@H]1CC[C@]2(C)C3=C(CC[C@@]12C)[C@@]1(C)CC[C@H](O)C(C)(C)[C@@H]1CC3`, the luciferase signal in test [10] is 68 AU (inactive).

Take `CC(=O)OC1C[C@@]2(C)C(CC[C@@H]2C(C)=O)C2CCC3=CC(=O)CC[C@]3(C)C12` (stereo not given in full): the luciferase signal in test [10] was 108 AU (inactive).

As to `C[C@H](CCC(=O)O)[C@H]1CC[C@H]2[C@@H]3CC[C@@H]4CCCC[C@]4(C)[C@H]3CC[C@]12C`, in [10], the luciferase signal is 36 AU (inactive).

For the compound `CC(=O)O[C@H]1CC[C@]2(C)C3=C(CC[C@H]2C1(C)C)[C@@]1(C)CC[C@@H]([C@H](C)CCC=C(C)C)[C@]1(C)CC3`, in test [10], the luciferase signal was 28 AU (inactive).
